{"source": "PubChem BioAssay (Tox21)", "note": "Results filed as inconclusive are left out. Active and inactive are the calls of the source. The call rests on the fitted dose curve. On the % scale 0 is the no-effect control and ±100 the full control effect."}
{"molecular_target": "Retinoic acid receptor RXR-alpha (Homo sapiens) (UniProt P19793)", "sequence (P19793 whole entry, looked up)": "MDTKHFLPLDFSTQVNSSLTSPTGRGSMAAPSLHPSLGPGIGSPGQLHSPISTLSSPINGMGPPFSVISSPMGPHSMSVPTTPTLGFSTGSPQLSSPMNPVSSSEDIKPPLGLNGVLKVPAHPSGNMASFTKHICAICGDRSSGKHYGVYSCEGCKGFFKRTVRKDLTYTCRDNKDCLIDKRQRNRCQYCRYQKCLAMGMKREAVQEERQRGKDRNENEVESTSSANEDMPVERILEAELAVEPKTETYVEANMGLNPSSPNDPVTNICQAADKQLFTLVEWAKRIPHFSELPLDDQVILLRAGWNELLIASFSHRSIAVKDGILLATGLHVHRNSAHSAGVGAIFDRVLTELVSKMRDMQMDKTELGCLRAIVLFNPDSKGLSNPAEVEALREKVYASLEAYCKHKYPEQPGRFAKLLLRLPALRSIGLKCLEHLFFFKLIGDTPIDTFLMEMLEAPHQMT", "assay": "qHTS assay to identify small molecule agonists of the RXR signaling pathway (AID 1159527); further: nearly all actives have a fitted effect of over 35% in size", "conditions": "HEK293T RXRa-UAS-bla, beta-lactamase ratio, 16 h; series mostly up to 76.8 µM; activation: at the top concentration", "source_text": "U.S. Tox21 Program National Center for Advancing Translational Sciences [NCATS] NIH Chemical Genomics Center [NCGC] U.S. Environmental Protection Agency [EPA] National Institutes of Environmental Health Sciences [NIEHS] National Toxicology Program [NTP] U.S. Food and Drug Administration [FDA] Tox21 Assay Overview: The Retinoid X receptor (RXR), a nuclear hormone receptor expressed in liver, spleen, placenta, epidermis, central nervous system. These receptors are able to form homo and heterodimers with other nuclear receptors and due to this heterodimerizing ability, RXR functions as master regulators producing diverse physiological effects. Three subtypes of RXR exist; alpha, beta and gamma. Retinoid X receptor alpha (RXR-alpha) has potential roles in metabolic signaling pathways, skin alopecia, dermal cysts, cardiac development, insulin sensitization etc. Therefore screening environmental chemicals on RXR-alpha signaling can be used for the studies focused on such therapeutic applications. For quantification of RXR-alpha ligands signaling, GeneBLAzer RXR alpha-UAS-bla HEK 293T (Life Technologies, Carlsbad, CA) cells containing a beta-lactamase reporter-gene under control of Retinoid X receptor-alpha response element were used to screen Tox21 10K library.\nTox21 Assay Protocol Summary: RXR-alpha HEK 293T cells were dispensed at 2,000 cells/6 uL of assay medium containing 2% charcoal-stripped FBS using a Multidrop Combi (ThermoFisher Scientific, Waltham, MA) dispenser. The assay was performed in black wall/clear-bottom 1536-well plates (Greiner Bio-One North America Inc. Monroe, NC). 9-cis retinoic acid was used as a positive control in the agonist mode screen. After the assay plates were incubated at 37 C and 5% CO2 for 5 hr, 23 nL of compounds dissolved in DMSO, positive controls or DMSO only were transferred to the assay plate by a Pintool station (Kalypsys, San Diego, CA). The assay plates were incubated at 37 C and 5% CO2 for 16 hr. One uL of LiveBLAzer B/G FRET substrate (Life Technologies) was added using a Flying Reagent Dispenser (Aurora Discovery, San Diego, CA) and the plates were incubated at room temperature for 2 hr. Fluorescence intensity (405 nm excitation, 460/530 nm emission) was measured using an Envision plate reader (PerkinElmer, Shelton, CT)."}
{"smiles": "CC(=O)N1C[C@H](O)C[C@H]1C(=O)O", "activation": "7.02% [at 35.3 µM] (inactive)"}
{"smiles": "O=C(O)CNC(=O)c1ccc(CO)o1", "activation": "-0.112% (inactive)"}
{"smiles": "CC(C)(CCC(=O)O)C(=O)O", "activation": "6.36% (inactive)"}
{"smiles": "CC(N)C12CC3CC(CC(C3)C1)C2", "note": "(stereo not given)", "activation": "-11% [at 35.3 µM] (inactive)"}
{"smiles": "CN1CCC(=C2c3ccccc3CCc3cccnc32)CC1", "activation": "1.46% [at 35.3 µM] (inactive)"}
{"smiles": "C[C@H]1C[C@H]2[C@@H]3CCC4=CC(=O)C=C[C@]4(C)[C@H]3C(=O)C[C@]2(C)[C@@]1(O)C(=O)CO", "activation": "5.35% [at 35.3 µM] (inactive)"}
{"smiles": "CO[C@@]1(NC(=O)CSC[C@@H](N)C(=O)O)C(=O)N2C(C(=O)O)=C(CSc3nnnn3C)CS[C@@H]21", "activation": "1.61% [at 35.3 µM] (inactive)"}
{"smiles": "COc1c(N2CCNC(C)C2)c(F)cc2c(=O)c(C(=O)O)cn(C3CC3)c12", "note": "(stereo not given)", "activation": "10% [at 35.3 µM] (inactive)"}
{"smiles": "CC1=CCC(O)(C(C)C)CC1", "note": "(stereo not given)", "activation": "4.85% (inactive)"}
{"smiles": "CC(C)C(=O)OC(=O)C(C)C", "activation": "-8.91% (inactive)"}
{"smiles": "CCCCCCC1CCC(=O)O1", "note": "(stereo not given)", "activation": "-0.604% (inactive)"}
{"smiles": "CCCCS(=O)(=O)N[C@@H](Cc1ccc(OCCCCC2CCNCC2)cc1)C(=O)O", "activation": "10.5% [at 35.3 µM] (inactive)"}
{"smiles": "CCO[Si](OCC)(OCC)c1ccccc1", "activation": "6.55% (inactive)"}
{"smiles": "O=C(c1ccccc1O)c1ccccc1O", "activation": "8.61% (inactive)"}
{"smiles": "CCCCc1nc(Cl)c(CO)n1Cc1ccc(-c2ccccc2-c2nn[nH]n2)cc1", "activation": "2.8% [at 35.3 µM] (inactive)"}
{"smiles": "O=C(CO)[C@@H](O)[C@H](O)[C@@H](O)CO", "activation": "4.31% [at 35.3 µM] (inactive)"}
{"smiles": "O=C(O)CC(C(=O)O)S(=O)(=O)O", "note": "(stereo not given)", "activation": "12.5% (inactive)"}
{"smiles": "CN1CCN(c2cc3c(nn2)Oc2ccccc2N3C)CC1", "activation": "10.7% [at 15.8 µM] (inactive)"}
{"smiles": "CN(C)C(=O)Oc1ccc[n+](C)c1", "activation": "1.3% [at 35.3 µM] (inactive)"}
{"smiles": "CCCCOC(=O)CCC(C)=O", "activation": "6.85% (inactive)"}
{"smiles": "OCCc1ccccn1", "activation": "-3.76% (inactive)"}
{"smiles": "[K+]", "activation": "-1.91% (inactive)"}
{"smiles": "CN(C)CCCN(C)CCCN(C)C", "activation": "12.8% (inactive)"}
{"smiles": "CC(=O)Oc1cccc(C)c1", "activation": "4.81% [at 35.3 µM] (inactive)"}
{"smiles": "c1ccc(CCc2ccccc2)cc1", "activation": "2.41% (inactive)"}
{"smiles": "CCOC(=O)OC(C)OC1=C(C(=O)Nc2ccccn2)N(C)S(=O)(=O)c2ccccc21", "note": "(stereo not given)", "activation": "5.56% [at 35.3 µM] (inactive)"}
{"smiles": "CN1[C@@H]2CC[C@H]1CC(OC(=O)C(O)c1ccccc1)C2", "note": "(stereo not given in full)", "activation": "2.11% [at 35.3 µM] (inactive)"}
{"smiles": "CO[C@@]1(NC(=O)C(C(=O)O)c2ccc(O)cc2)C(=O)N2C(C(=O)O)=C(CSc3nnnn3C)CO[C@@H]21", "note": "(stereo not given in full)", "activation": "-5.03% [at 35.3 µM] (inactive)"}
{"smiles": "O=S(=O)(O)c1cccc(S(=O)(=O)O)c1", "activation": "-0.258% (inactive)"}
{"smiles": "CC12CCC(C(=O)C1=O)C2(C)C", "note": "(stereo not given)", "activation": "-4.24% (inactive)"}
{"smiles": "COc1ccccc1OCC1CNC(=O)O1", "note": "(stereo not given)", "activation": "3.04% [at 35.3 µM] (inactive)"}
{"smiles": "NC(CCC(=O)O)C(=O)O", "note": "(stereo not given)", "activation": "2.97% (inactive)"}
{"smiles": "CCOC(=O)c1cnc2c(cnn2CC)c1NN=C(C)C", "activation": "-8.86% [at 35.3 µM] (inactive)"}
{"smiles": "CCCCCC(=O)OCCc1ccccc1", "activation": "1.12% (inactive)"}
{"smiles": "NC(=O)Cc1cccc2ccccc12", "activation": "15% (inactive)"}
{"smiles": "C[N+]1(C)[C@@H]2CC(OC(=O)[C@H](CO)c3ccccc3)C[C@H]1[C@@H]1O[C@@H]12", "note": "(stereo not given in full)", "activation": "9.06% [at 35.3 µM] (inactive)"}
{"smiles": "O=C1NC(=O)C2CC=CCC12", "note": "(stereo not given)", "activation": "14.3% (inactive)"}
{"smiles": "CC1=NN(c2cc(S(=O)(=O)O)ccc2Cl)C(=O)C1N=Nc1ccccc1", "note": "(stereo not given)", "activation": "-13% (inactive)"}
{"smiles": "CC1=NS(=O)(=O)c2cc(Cl)ccc2N1", "activation": "6.14% [at 35.3 µM] (inactive)"}
{"smiles": "O=CN(CCO)CCO", "activation": "2.61% (inactive)"}
